Measurements from PubChem BioAssay (Tox21).
Values joined by “and” are separate entries in the source; they are usually repeats but may differ in a detail not shown here. Equal entries are not always repeated. Inconclusive results are not listed. Some compounds were tested as several samples or in several runs, with calls that do not always agree. Active and inactive are the calls of the source. The call rests on the fitted dose curve; in most records, active means well fitted curve in the direction sought with a large enough effect in the repeat runs; inconclusive means weak or mixed curves; inactive means no such curve, though single readings can be large; an effect the other way counts as inactive or inconclusive.

What was measured:
[1] = Human pregnane X receptor (PXR) small molecule agonists, qHTS cell viability counter screen (AID 1346977); settings: PXR-Luc HepG2 viability, CellTiter-Fluor, 24 h; series mostly up to 92.4 µM; further: nearly all actives have a fitted effect of over 50% in size; further: potency means the concentration at half of the fitted maximal effect
Procedure, shortened: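 Same-well viability read: CellTiter-Fluor added after 23 hr compound exposure, fluorescence measured 1 hr later. Cells were PXR-Luc HepG2 seeded at 2,000/well in 5% charcoal-stripped FBS medium, rested 5 hr before dosing at 37 C.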

[2] = Caspase-3/7 induction in HepG2 cells by small molecules, qHTS cell viability counter screen (AID 1346981); settings: CellTiter-Fluor fluorescence, 17 h; series mostly up to 92.4 µM; further: nearly all actives have a fitted effect of over 30% in size; further: potency means the concentration at half of the fitted maximal effect
Procedure, shortened: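 Viability determined by CellTiter-Fluor fluorescence in HepG2 wells also used for the luminescent Caspase-Glo 3/7 read. Compounds were present for 16 hr at 37 C, 5% CO2 before reagent addition.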

[3] = target: Nuclear receptor subfamily 1 group I member 2 (Homo sapiens) (UniProt O75469); assay: Human pregnane X receptor (PXR) small molecule agonists, qHTS assay (AID 1346982); settings: PXR-Luc HepG2, CYP3A4 luciferase reporter, 24 h; series mostly up to 92.4 µM; further: nearly all actives have a fitted effect of over 35% in size; further: potency means the concentration at half of the fitted maximal effect
Procedure, shortened: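 Compound-induced hPXR transactivation of a CYP3A4 luciferase reporter was scored in HepG2 PXR-Luc cells over 24 hr at 37 C, 5% CO2, by luminescence.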

[4] = target: Cytochrome P450 2D6 (Homo sapiens) (UniProt P10635); assay: Cytochrome P450 Family 2 Subfamily D Member 6 (CYP2D6) small molecule antagonists: luciferase reporter qHTS assay (AID 1671196); settings: P450-Glo CYP2D6 enzyme assay, luciferin luminescence, 1 h; series mostly up to 115 µM; further: nearly all actives have a fitted effect of over 50% in size; further: potency means the concentration at half of the fitted maximal effect
Procedure, shortened: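 Each well received CYP2D6 with its proluciferin substrate and chemical, sat 10 min, then got NADPH regeneration solution for 1 h at room temperature. Luminescence in RLU served as the activity measure.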

[5] = target: Cytochrome P450 2C9 (Homo sapiens) (UniProt P11712); assay: Cytochrome P450 Family 2 Subfamily C Member 9 (CYP2C9) small molecule antagonists: luciferase reporter qHTS assay (AID 1671198); settings: P450-Glo CYP2C9 enzyme assay, luciferin luminescence; series mostly up to 115 µM; further: nearly all actives have a fitted effect of over 50% in size; further: potency means the concentration at half of the fitted maximal effect
Procedure, shortened: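 P450-Glo proluciferin substrate with CYP2C9 enzyme; 10 min RT preincubation, then NADPH regeneration 1 h at 37C; luciferin detection reagent 20 min RT, luminescence in relative luminescence units.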

[6] = target: Cytochrome P450 1A2 (Homo sapiens) (UniProt P05177); assay: Cytochrome P450 Family 1 Subfamily A Member 2 (CYP1A2) small molecule antagonists: luciferase reporter qHTS assay (AID 1671199); settings: P450-Glo CYP1A2 enzyme, luciferin luminescence, 1 h; series mostly up to 53 µM; further: nearly all actives have a fitted effect of over 50% in size; further: potency means the concentration at half of the fitted maximal effect
Procedure, shortened: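 Enzymatic CYP1A2 assay, human, luminescent: 10 min compound–enzyme–substrate preincubation, 1 h NADPH-dependent turnover, 20 min detection step, room temperature throughout. Reduced light indicates lower CYP1A2 activity.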

[7] = target: Voltage-gated inwardly rectifying potassium channel KCNH2 (Homo sapiens) (UniProt Q12809); assay: Human Ether-a-go-go-Related Gene (hERG) channel small molecule antagonists: fluorescence cell-based qHTS assay (AID 1671200); settings: hERG-U2OS cells, FluxOR thallium flux fluorescence; series mostly up to 76.8 µM; further: nearly all actives have a fitted effect of over 50% in size; further: potency means the concentration at half of the fitted maximal effect
Procedure, shortened: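 Thallium flux as potassium surrogate: FluxOR II dye loaded 1 h at room temperature into hERG-expressing U2OS cells, then stimulus buffer added after 10 min. Kinetic 480 nm excitation/540 nm emission read, 2 min.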

[8] = target: Cytochrome P450 3A4 (Homo sapiens) (UniProt P08684); assay: Cytochrome P450 Family 3 Subfamily A Member 4 (CYP3A4) small molecule antagonists: luciferase reporter qHTS assay (AID 1671201); settings: P450-Glo CYP3A4 enzyme, luciferin luminescence, 1 h; series mostly up to 115 µM; further: nearly all actives have a fitted effect of over 50% in size; further: potency means the concentration at half of the fitted maximal effect
Procedure, shortened: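 Recombinant human CYP3A4 converts a proluciferin substrate to luciferin over 1 h at room temperature after NADPH regeneration solution is added (compound preincubated 10 min); detection reagent stops reaction, luminescence read 20 min later as relative units.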

[9] = Caspase-3/7 induction in HepG2 cells by small molecules, qHTS assay (AID 1346978); settings: HepG2 caspase-3/7 activation, Caspase-Glo luminescence, 17 h; series mostly up to 92.4 µM; further: nearly all actives have a fitted effect of over 15% in size
Procedure, shortened: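 Wild-type HepG2 cells, 2,000/well, settled 5 hr at 37 C and 5% CO2, then compound-treated for 17 hr; caspase-3/7 activity read by luminescent Caspase-Glo 3/7 after 30 min at room temperature.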

[10] = Caspase-3/7 induction in CHO-K1 cells by small molecules, qHTS cell viability counter screen (AID 1346979); settings: CellTiter-Fluor fluorescence, 17 h; series mostly up to 92.4 µM; further: nearly all actives have a fitted effect of over 35% in size; further: potency means the concentration at half of the fitted maximal effect
Procedure, shortened: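 Cytotoxicity counter screen: CellTiter-Fluor added to compound-treated wild-type CHO-K1 cells at 16 h (37C, 5% CO2), fluorescence measured 1 h later; same wells as caspase-3/7 measurement.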

[11] = Caspase-3/7 induction in CHO-K1 cells by small molecules, qHTS assay (AID 1346980); settings: CHO-K1 caspase-3/7 induction, Caspase-Glo luminescence, 17 h; series mostly up to 92.4 µM; further: nearly all actives have a fitted effect of over 15% in size
Procedure, shortened: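 Wild-type CHO-K1 cells exposed to compounds for 17hr at 37 C, 5% CO2. Caspase-3/7 activity then measured by Caspase-Glo 3/7 luminescence after 30min at room temperature.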

[12] = target: Cytochrome P450 2C19 (Homo sapiens) (UniProt P33261); assay: Cytochrome P450 Family 2 Subfamily C Member 19 (CYP2C19) small molecule antagonists: luciferase reporter qHTS assay (AID 1671197); settings: P450-Glo CYP2C19 enzyme, luciferin luminescence, 1 h; series mostly up to 115 µM; further: nearly all actives have a fitted effect of over 65% in size; further: potency means the concentration at half of the fitted maximal effect
Procedure, shortened: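 P450-Glo CYP2C19 system: enzyme-substrate mix with compound 10 min at room temperature, then NADPH regeneration solution, 1 h at 37C. Proluciferin-to-luciferin conversion detected by luminescence after 20 min with detection reagent; ketoconazole as positive control.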

[13] = target: Nuclear receptor subfamily 1 group I member 2 (Rattus norvegicus) (UniProt Q9R1A7); assay: Rat pregnane X receptor (rPXR) activation by small molecules, qHTS assay (AID 1346983); settings: rPXR luciferase reporter cells, One-Glo luminescence, 24 h; stronger effect = higher value; further: nearly all actives have a fitted effect of over 20% in size
Procedure, shortened: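 Cell-based rPXR activation assay: rPXR cells, 2,000 per well, rested 5hr at 37 C, then exposed to compounds in DMSO for 24 hr at 37 C. Luciferase activity read by One-Glo luminescence after 30 min at room temperature.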

[14] = target: Nuclear receptor subfamily 1 group I member 2 (Homo sapiens) (UniProt O75469); assay: CYP3A4 induction through human pregnane X receptor (PXR) by small molecules, qHTS assay (AID 1346984); settings: DPX-2 HepG2 PXR, CYP3A4-luciferin luminescence, 24 h; series mostly up to 46.1 µM; further: nearly all actives have a fitted effect of over 40% in size
Procedure, shortened: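 Readings come from a luciferase reporter: DPX-2 cells, which are HepG2 cotransfected with PXR and a CYP3A4-promoter construct, were exposed to test compounds for 24 h at 37C before One-Glo detection.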

[15] = target: Nuclear receptor subfamily 1 group I member 2 (Homo sapiens) (UniProt O75469); assay: Human pregnane X receptor (PXR) activation by small molecules, qHTS assay (AID 1346985); settings: DPX-2 HepG2 CYP3A4-luciferase, 24 h; series mostly up to 38.3 µM; further: nearly all actives have a fitted effect of over 40% in size
Procedure, shortened: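 DPX-2 cells (HepG2 co-transfected with a PXR response element and a CYP3A4-promoter luciferase construct) were seeded at 2,000 per well, rested 5 hr at 37C, then exposed to DMSO-dissolved compounds for 24 hr. Activation was read as luciferase luminescence.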
On the % scale 0 is the no-effect control and ±100 the full control effect.

Chain of Cytochrome P450 2C9 (Homo sapiens) (P11712 whole entry, looked up): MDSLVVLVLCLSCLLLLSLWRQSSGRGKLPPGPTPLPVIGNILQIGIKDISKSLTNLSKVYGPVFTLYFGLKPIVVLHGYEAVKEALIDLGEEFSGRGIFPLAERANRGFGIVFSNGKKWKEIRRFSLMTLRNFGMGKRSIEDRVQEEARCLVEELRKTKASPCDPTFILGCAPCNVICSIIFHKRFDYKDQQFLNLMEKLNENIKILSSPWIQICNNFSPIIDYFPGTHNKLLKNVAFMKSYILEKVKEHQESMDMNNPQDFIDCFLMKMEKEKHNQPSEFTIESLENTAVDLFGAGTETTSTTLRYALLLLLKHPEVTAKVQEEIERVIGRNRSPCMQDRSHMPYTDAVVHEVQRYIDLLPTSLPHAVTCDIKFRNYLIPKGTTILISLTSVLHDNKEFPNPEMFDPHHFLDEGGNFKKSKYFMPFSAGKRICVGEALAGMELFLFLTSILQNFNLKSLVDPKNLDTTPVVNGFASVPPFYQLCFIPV
Chain of Cytochrome P450 3A4 (Homo sapiens) (P08684 whole entry, looked up): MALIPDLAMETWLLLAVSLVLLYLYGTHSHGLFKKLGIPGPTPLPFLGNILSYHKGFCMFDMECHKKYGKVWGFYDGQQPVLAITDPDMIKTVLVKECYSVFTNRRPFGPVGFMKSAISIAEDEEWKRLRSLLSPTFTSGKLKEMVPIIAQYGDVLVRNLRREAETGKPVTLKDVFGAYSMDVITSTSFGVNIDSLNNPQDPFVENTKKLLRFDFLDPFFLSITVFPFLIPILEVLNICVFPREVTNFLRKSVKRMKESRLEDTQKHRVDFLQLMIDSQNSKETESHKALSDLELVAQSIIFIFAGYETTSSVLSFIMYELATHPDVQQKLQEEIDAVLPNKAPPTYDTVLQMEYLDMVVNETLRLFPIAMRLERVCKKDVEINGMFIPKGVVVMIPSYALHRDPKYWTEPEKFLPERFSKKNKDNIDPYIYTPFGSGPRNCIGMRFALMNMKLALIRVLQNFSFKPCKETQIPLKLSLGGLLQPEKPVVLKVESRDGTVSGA
Chain of Nuclear receptor subfamily 1 group I member 2 (Homo sapiens) (O75469 whole entry, looked up): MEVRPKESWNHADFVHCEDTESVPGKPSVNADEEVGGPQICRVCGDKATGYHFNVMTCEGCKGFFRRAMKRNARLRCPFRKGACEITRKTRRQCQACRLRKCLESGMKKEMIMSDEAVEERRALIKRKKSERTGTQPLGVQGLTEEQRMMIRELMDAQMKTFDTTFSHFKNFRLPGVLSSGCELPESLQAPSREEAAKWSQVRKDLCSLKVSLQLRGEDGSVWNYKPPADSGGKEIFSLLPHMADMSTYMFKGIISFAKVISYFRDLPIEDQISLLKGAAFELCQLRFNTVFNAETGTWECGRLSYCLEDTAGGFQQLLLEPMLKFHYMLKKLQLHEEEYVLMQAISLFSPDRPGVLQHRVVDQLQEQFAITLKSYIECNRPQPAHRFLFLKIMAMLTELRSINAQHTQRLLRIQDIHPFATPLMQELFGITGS
Chain of Cytochrome P450 2C19 (Homo sapiens) (P33261 whole entry, looked up): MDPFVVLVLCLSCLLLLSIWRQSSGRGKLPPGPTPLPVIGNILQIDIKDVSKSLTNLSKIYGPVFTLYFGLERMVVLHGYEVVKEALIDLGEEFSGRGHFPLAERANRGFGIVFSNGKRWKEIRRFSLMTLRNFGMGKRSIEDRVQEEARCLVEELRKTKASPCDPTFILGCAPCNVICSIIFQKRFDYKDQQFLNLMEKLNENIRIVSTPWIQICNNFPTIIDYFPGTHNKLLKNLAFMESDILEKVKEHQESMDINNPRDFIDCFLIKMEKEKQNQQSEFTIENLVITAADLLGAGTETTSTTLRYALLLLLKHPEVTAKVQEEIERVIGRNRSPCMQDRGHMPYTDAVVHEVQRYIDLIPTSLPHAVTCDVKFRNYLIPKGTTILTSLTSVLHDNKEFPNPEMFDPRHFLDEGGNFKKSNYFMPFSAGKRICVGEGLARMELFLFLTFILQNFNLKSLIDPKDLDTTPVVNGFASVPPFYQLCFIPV
Chain of Voltage-gated inwardly rectifying potassium channel KCNH2 (Homo sapiens) (Q12809 whole entry, looked up): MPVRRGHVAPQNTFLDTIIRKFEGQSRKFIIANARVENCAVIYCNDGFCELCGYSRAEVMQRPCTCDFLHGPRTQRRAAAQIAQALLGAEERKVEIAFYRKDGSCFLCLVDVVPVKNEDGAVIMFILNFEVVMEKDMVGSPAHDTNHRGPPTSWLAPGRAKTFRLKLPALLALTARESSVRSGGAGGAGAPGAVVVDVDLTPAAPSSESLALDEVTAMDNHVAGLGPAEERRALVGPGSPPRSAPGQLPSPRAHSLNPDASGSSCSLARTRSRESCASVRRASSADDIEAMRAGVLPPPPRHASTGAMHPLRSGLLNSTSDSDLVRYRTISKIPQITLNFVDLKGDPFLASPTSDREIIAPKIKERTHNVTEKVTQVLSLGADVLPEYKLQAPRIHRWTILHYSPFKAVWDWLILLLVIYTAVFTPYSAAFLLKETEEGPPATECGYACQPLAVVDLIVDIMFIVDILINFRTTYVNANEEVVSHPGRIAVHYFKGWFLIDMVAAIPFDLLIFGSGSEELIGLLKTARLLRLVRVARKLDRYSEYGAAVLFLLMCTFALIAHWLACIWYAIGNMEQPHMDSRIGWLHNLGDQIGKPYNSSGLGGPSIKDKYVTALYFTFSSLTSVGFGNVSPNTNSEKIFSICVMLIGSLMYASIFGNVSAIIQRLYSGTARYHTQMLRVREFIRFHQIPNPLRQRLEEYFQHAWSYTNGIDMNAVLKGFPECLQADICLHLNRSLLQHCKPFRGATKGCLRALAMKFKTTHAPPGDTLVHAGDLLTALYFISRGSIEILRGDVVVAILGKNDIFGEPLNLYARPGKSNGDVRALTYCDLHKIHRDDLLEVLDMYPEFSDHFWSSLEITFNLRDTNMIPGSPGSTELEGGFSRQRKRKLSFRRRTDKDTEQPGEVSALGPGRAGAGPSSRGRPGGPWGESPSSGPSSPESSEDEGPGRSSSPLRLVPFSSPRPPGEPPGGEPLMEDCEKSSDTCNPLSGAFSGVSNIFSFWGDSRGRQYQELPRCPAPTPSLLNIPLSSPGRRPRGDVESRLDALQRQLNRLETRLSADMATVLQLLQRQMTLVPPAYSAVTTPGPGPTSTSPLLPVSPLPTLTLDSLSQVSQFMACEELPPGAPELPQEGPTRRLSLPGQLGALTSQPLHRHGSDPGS
Chain of Cytochrome P450 2D6 (Homo sapiens) (P10635 whole entry, looked up): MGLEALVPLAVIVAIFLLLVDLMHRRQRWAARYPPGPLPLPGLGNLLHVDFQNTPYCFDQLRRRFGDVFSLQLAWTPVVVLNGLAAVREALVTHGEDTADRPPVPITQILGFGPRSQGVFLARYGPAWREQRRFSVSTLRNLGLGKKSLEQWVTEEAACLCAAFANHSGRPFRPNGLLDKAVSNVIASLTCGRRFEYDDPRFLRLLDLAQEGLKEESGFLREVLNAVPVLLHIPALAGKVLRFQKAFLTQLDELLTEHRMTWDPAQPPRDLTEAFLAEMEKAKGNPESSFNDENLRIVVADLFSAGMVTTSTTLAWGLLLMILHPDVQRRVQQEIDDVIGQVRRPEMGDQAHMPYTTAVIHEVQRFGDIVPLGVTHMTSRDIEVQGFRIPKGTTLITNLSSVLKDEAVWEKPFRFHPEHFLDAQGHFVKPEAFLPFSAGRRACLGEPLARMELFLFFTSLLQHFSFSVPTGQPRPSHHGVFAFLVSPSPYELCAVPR
Chain of Cytochrome P450 1A2 (Homo sapiens) (P05177 whole entry, looked up): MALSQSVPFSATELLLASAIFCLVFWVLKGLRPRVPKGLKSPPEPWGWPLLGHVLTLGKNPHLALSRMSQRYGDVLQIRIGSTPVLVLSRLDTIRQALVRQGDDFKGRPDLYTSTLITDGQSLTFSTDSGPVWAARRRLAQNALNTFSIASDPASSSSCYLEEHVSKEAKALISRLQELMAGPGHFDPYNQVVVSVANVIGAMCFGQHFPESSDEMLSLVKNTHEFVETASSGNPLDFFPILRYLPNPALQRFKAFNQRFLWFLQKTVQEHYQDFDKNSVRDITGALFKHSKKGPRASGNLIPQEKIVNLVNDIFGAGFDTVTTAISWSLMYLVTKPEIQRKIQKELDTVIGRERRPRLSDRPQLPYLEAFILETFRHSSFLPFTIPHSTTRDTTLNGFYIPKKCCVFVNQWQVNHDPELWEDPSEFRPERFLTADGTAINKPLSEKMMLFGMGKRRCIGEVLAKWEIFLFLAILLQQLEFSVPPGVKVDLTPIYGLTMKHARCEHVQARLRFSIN
Chain of Nuclear receptor subfamily 1 group I member 2 (Rattus norvegicus) (Q9R1A7 whole entry, looked up): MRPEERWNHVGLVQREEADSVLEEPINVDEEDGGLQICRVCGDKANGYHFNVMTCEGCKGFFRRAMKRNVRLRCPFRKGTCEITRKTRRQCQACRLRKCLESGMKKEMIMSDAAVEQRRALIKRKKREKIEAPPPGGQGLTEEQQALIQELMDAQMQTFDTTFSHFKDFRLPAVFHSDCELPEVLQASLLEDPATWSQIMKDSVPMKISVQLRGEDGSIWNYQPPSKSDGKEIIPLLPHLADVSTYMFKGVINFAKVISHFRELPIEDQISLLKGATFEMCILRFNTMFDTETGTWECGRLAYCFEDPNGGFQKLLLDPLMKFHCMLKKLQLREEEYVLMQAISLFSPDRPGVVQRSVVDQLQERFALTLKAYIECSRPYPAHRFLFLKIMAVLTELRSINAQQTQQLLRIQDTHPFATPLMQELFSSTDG

CCOc1ccc2c(c1)C(C)=CC(C)(C)N2
active: Potency [3] 60.8 µM and 54.5 µM | Potency [4] 11.2 µM and 10 µM | Potency [5] 7.93 µM and 5.64 µM | Potency [6] 39.7 µM and 31.7 µM | Potency [8] 12.6 µM and 17.8 µM
inactive: Potency [1] | Potency [2] | Potency [7]

Nc1cc(S(=O)(=O)O)cc2cc(S(=O)(=O)O)cc(O)c12
active: Potency [10] 43.1 µM and 61.1 µM | Potency [2] 54.5 µM | Potency [4] 35.6 µM | Potency [12] 19.9 µM and 22.4 µM | Potency [5] 39.9 µM
inactive: Potency [9] | Potency [11] | Potency [3] | Potency [7] | Potency [8]
inactive and 39.9 µM (active): Potency [6]

Cc1cccc(O)c1C
inactive: Potency [1] | Potency [10] | Potency [11] | Potency [2] | Potency [3] | Potency [4] | Potency [5] | Potency [7] | Potency [8]
70.5 µM (active) and inactive: Potency [12]
active: Potency [6] 46.1 µM

COC(=O)c1cccc(C(=O)OC)c1
inactive: Potency [9] | Potency [10] | Potency [11] | Potency [2] | Potency [3] | Potency [4] | Potency [12] | Potency [5] | Potency [7] | Potency [8]
active: Potency [6] 12.4 µM and 11.2 µM

c1ccc2c(c1)CCCC2C1=NCCN1 (stereo not given)
inactive: Potency [1] | Potency [10] | Potency [11] | Potency [2] | Potency [7]

CCN1CCCC1CNC(=O)c1cc(S(=O)(=O)CC)c(N)cc1OC (stereo not given)
inactive: Potency [1] | Potency [10] | Potency [11] | Potency [2] | Potency [3] | Potency [12] | Potency [5] | Potency [6] | Potency [8]
active: Potency [4] 9.77 µM

O=C1CC2(CCCC2)CC(=O)N1CCCCN1CCN(c2ncccn2)CC1
54.5 µM (active) and inactive: Potency [10]
inactive: Potency [9] | Potency [11] | Potency [2]

C=CC(=O)OCCCCCCOC(=O)C=C
active: Potency [10] 43.8 µM and 43.3 µM | Potency [12] 39.9 µM | Potency [5] 64.1 µM and 56.4 µM | Potency [6] 28.6 µM and 31.7 µM | Potency [8] 40.4 µM
inactive: Potency [1] | Potency [2] | Potency [3] | Potency [4] | Potency [7]

CCn1cc(C(=O)O)c(=O)c2cc(F)c(N3CCNC(C)C3)c(F)c21 (stereo not given)
inactive: Potency [9] | Potency [10] | Potency [11] | Potency [2] | Potency [3] | max activation [13] -0.533% | Potency [14] | Potency [15] | Potency [4] | Potency [5] | Potency [6] | Potency [8]

CCN(CC)CCOc1ccc(/C(=C(\Cl)c2ccccc2)c2ccccc2)cc1
active: Potency [1] 39.4 µM and 26.6 µM | Potency [10] 55.6 µM | Potency [2] 55.6 µM

CCC(C)(C)C(=O)O[C@H]1C[C@@H](C)C=C2C=C[C@H](C)[C@H](CC[C@@H]3C[C@@H](O)CC(=O)O3)[C@H]21
inactive: Potency [9] | Potency [10] | Potency [11]

Nc1ccc(O)cc1
56.6 µM (active) and inactive: Potency [1] | Potency [2]
inactive: Potency [11] | Potency [3] | Potency [7]
active: Potency [10] 56.6 µM | Potency [4] 37 µM | Potency [12] 20.8 µM and 34.7 µM | Potency [5] 26.2 µM and 34.7 µM | Potency [8] 37 µM

Nc1cc(Cl)c(-c2cc(Cl)c(N)cc2Cl)cc1Cl
inactive: Potency [11] | Potency [7]
active: Potency [1] 50.1 µM and 68.6 µM | Potency [10] 30.6 µM and 54.5 µM | Potency [3] 24.3 µM and 19.3 µM | Potency [12] 10 µM and 7.1 µM | Potency [6] 11.2 µM and 12.6 µM | Potency [8] 2 µM and 3.56 µM

C=CS(=O)(=O)O
inactive: Potency [1] | Potency [10] | Potency [11] | Potency [2] | Potency [3] | Potency [12] | Potency [5] | Potency [6] | Potency [7]

CC(COc1ccccc1)N(CCCl)Cc1ccccc1 (stereo not given)
active: Potency [4] 570 nM and 448 nM and 692 nM | Potency [12] 2.27 µM and 2.24 µM and 3.47 µM | Potency [5] 28.6 µM and 22.4 µM and 12.3 µM | Potency [7] 19.7 µM and 24.5 µM
inactive: Potency [1] | Potency [10] | Potency [11] | Potency [2] | Potency [6] | Potency [8]

O=C(O[C@@H]1Cc2c(O)cc(O)cc2O[C@@H]1c1cc(O)c(O)c(O)c1)c1cc(O)c(O)c(O)c1
inactive: Potency [11] | Potency [3] | Potency [6] | Potency [7]
active: Potency [1] 35.5 µM | Potency [10] 30.7 µM and 52.5 µM | Potency [2] 54.6 µM and 29.5 µM | Potency [5] 40 µM and 27.2 µM | Potency [8] 35.7 µM and 48.5 µM
50.4 µM (active) and inactive: Potency [12]
